In the library only some 3% were active in any assay of this set; here they are far more common.
KCNH2 WT inh: qHTS for Inhibitors of KCHN2 3.1: Wildtype qHTS | AID 720551, 2013 | activity change, % at 1.84 µM | U2OS, BacMam KCNH2, thallium flux FluxOr; active compounds read low | hit rate 0.37% among 340,000 | Voltage-gated inwardly rectifying potassium channel KCNH2 (Homo sapiens), Q12809;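 active = maximum activity change below -70%; inconclusive = maximum activity change between -70% and -50%; inactive = maximum activity change above -50%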
Target sequence (Q12809 whole entry, looked up): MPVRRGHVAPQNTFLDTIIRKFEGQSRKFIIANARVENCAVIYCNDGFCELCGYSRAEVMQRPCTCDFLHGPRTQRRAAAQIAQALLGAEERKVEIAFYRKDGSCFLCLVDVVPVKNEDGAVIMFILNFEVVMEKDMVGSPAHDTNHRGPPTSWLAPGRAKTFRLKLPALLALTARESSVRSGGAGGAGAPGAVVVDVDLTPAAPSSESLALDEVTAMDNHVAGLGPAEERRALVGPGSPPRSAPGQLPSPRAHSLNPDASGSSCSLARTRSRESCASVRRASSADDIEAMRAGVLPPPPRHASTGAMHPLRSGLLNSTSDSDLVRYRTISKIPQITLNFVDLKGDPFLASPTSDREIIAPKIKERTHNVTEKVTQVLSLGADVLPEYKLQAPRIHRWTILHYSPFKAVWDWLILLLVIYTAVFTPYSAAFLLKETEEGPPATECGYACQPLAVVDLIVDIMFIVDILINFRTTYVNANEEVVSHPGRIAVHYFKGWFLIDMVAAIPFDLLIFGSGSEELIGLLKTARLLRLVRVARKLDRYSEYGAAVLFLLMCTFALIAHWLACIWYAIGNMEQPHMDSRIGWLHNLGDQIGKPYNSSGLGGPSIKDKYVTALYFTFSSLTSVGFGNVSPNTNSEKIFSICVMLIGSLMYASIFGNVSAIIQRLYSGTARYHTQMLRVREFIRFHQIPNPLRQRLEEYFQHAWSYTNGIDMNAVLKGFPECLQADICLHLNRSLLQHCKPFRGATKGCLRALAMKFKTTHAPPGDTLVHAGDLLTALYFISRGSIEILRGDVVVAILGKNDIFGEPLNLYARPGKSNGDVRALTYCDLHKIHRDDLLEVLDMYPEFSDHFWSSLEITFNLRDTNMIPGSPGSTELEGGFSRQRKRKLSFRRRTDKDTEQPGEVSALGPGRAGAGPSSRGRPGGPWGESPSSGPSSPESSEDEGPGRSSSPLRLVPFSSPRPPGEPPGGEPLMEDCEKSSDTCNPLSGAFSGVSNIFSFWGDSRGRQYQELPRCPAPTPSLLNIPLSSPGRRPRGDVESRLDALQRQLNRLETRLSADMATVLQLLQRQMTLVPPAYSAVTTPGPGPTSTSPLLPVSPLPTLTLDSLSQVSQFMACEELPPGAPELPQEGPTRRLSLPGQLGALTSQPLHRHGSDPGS
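U2OS cells transduced with wild-type KCNH2 virus are loaded with FluxOr dye for 45 min, and thallium flux is measured in kinetic reads before and after stimulation buffer. Rate constants are normalized to DMSO controls.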
ClpP mod: qHTS Assay for Activators of ClpP; purified B. subtilis ClpP, FRET peptide cleavage, 20 min; Potency, µM (titrated, usually from 57.5 µM); hit rate 1.9% among 340,000; AID 651965, 2013; active = well fitted falling curve with a large enough effect; inconclusive = small, poorly fitted or top-dose-only effect; inactive = no such curve, though single readings can be large or run the other way; note: the source files actives as falling curves though it sought activators and does not explain the sign; nearly all actives have a fitted effect of over 65% in size
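Buffer: 100 mM Tris/HCl pH8, 100 mM KCl, 0.05% low protease BSA, 2.5% glycerol, 0.01% Tween-20. ClpP 10 microg/mL final; 20 min RT; delta FRET normalized to ADEP and DMSO controls.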
KCNH2 3.1 inh: qHTS for Inhibitors of KCHN2 3.1: Mutant qHTS; Potassium voltage-gated channel subfamily H member 2, brain isoform KCNH2 3.1 (human); U2OS KCNH2 3.1, thallium flux FluxOr; active compounds read low; activity change, % (tested at about 1.8 µM); hit rate 0.95% among 340,000; AID 720553, 2013;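 active = maximum activity change below -70%; inconclusive = maximum activity change from -70% to -50%; inactive = maximum activity change above -50%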;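 note: thallium influx rate constant from kinetic fluorescence after stimulation buffer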
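We transduce U2OS cells with the mutant 3.1 virus, culture them overnight, load FluxOr with Red40 quencher for 45 min, then add stimulation buffer and read kinetically for 2 min to derive a normalized rate constant.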
BCR signal inh: qHTS Assay to Find Inhibitors of Chronic Active B-Cell Receptor Signaling | AID 493014, 2011 | Potency, µM (top dose mostly 46.1 µM), most hits filed as inhibitors | ABC-DLBCL IkBa-CBG/CBR reporter, luminescence ratio, 4 h | hit rate 0.05% among 340,000; active = well fitted inhibition curve with a large enough effect in the signal ratio, with a control signal flat, not every such curve was filed as active; inconclusive = small, poorly fitted or top-dose-only effect, or effect the other way, or a change in a side signal; the % refers to the signal ratio
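Cell line TMD8 (human ABC DLBCL), stably expressing tet-inducible CBG68-IkBa fusion and CBR; IMDM/0.5% FBS; cpd up to 46 uM; dox induction, 4 h, 37C/5% CO2; dual luminescence; green/red ratio; MG132 control.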
LDHA block: qHTS assay for inhibitors of human lactate dehydrogenase; purified LDHA, NADH/diaphorase-resazurin fluorescence; active compounds read low; L-lactate dehydrogenase A chain (Homo sapiens), P00338; activity change, % (values are at about 110 or 230 µM); hit rate 0.15% among 480,000; in the data active = activity change below about -30%; inconclusive = mostly about -25% to -30%
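Human LDH5 at 2 nM final in Tris HCl pH 7.4 with 0.06 mM NADH and 0.2 mM pyruvate, reacted 5 minutes at room temperature. Remaining NADH coupled via diaphorase/resazurin; resorufin fluorescence read at 0 and 20 minutes, normalized to enzyme-free and DMSO wells.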
12-LOX inh: Primary qHTS assay for inhibitors of human arachidonate 12S-lipoxygenase (ALOX12): Round 2 | purified 12hLO, xylenol orange hydroperoxide absorbance | Potency, µM (top dose mostly 108 µM), usual class: inhibitors | hit rate 1.1% among 580,000; active = well fitted inhibition curve with a large enough effect; inconclusive = small, poorly fitted or top-dose-only effect, or another doubt; inactive = no such curve, though single readings can be large or run the other way
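Hydroperoxide product was detected by ferrous iron/xylenol orange as the 573 to 405 nm absorbance ratio. Arachidonic acid at 40 uM (final) was turned over for 30 min at room temperature by 150 nM human 12hLO, pH 7.0 Hepes buffer, after 15 min compound preincubation.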
Hits are given with their value; – = inactive; ? = inconclusive; · = not tested or not shown; [ ] = another dose, or the depositor's remark.

SMILES	KCNH2 WT inh	ClpP mod	KCNH2 3.1 inh	BCR signal inh	LDHA block	12-LOX inh
CCOC(=O)CNC(=O)Nc1ccccc1C(=O)OC	–	28µM	–	–	–	–
Cc1ccc(N/N=C(\C#N)C(N)=S)c(C)c1	–	·	–	?	–	8.91µM
CS(=O)(=O)N1CCN(C(=O)c2cc(-c3cccs3)nc3ccccc23)CC1	–	11µM	–	–	–	–
Cc1nn(-c2ccccn2)c2nc(-c3cccs3)cc(C(=O)NCc3ccco3)c12	?	13µM	–	–	–	–
Cc1c(O)ccc2c(CN3CCN(C/C=C/c4ccccc4)CC3)cc(=O)oc12	-75.5	·	-96.6	–	–	–
O=[N+]([O-])c1ccc(S(=O)(=O)N2CCN(c3ccnc4cc(Cl)ccc34)CC2)cc1	-123.6	–	-92.4	–	–	–
Cc1ccc(-c2nc(C#N)c(N3CCN(c4ccccc4)CC3)o2)cc1	·	·	·	·	–	–
O=C(c1ccccc1F)N1CCN(Cc2c[nH]c3ccccc23)CC1	·	·	·	·	–	?
Cc1ccsc1CN1CCC2(CC1)Cc1ccccc1CNC2=O	·	·	·	·	·	–[6.33 µM]
O=C(Nc1cccc2ncccc12)c1ccc2ccccc2c1	·	·	·	·	–	11µM
CCc1ccc(CNC2CC2)cc1	·	·	·	·	–	–
O=C(Nc1ccc(Cl)cc1)Nc1cccnc1	–	–	–	–	-34	–
CC(C)(C)NC(=O)c1nn(-c2ccccc2)c(=O)c2ccccc12	·	·	·	·	–	–
Cc1ccc(C)c(N2CC(C(=O)OCC(=O)c3ccc(Br)cc3)CC2=O)c1 (stereo not given)	·	·	·	·	–	?
Cc1cccc(C=Nc2ccccc2C(N)=O)c1	–	22µM	–	?	–	–
COc1ccc(S(=O)(=O)Oc2ccc3ccccc3c2)cc1	–	–	–	?	–	–
Cc1ccccc1Cc1sc(N)nc1C	·	·	·	·	–	14µM
Cc1cc2oc(=O)cc(CSc3nnnn3C3CC3)c2cc1C	·	·	·	·	–	?
CCOC(=O)C(C)NC(=O)CNC(=O)c1cc(C)cc(C)c1 (stereo not given)	·	·	·	·	–	?
CC(C)c1ccccc1NC(=S)NC(=O)C1CCCCC1	–	–	–	–	–	16µM
O=C(NCCN1CCN(c2ccccc2)CC1)c1cccn2c(=O)c3ccccc3nc12	–	–	–	–	–	–
CN(CC(=O)Nc1ccc(N2CCOCC2)cc1)Cc1c(O)ccc2ccccc12	–	·	–	?	–	?
Cc1nn(C(C)(C)C)c(OC(=O)c2ccc3c(c2)OCO3)c1Sc1ccccc1	–	32µM	–	?	–	–
C1CC(C2CCN(C3CNC3)CC2)CN1 (stereo not given)	·	·	·	·	·	–
Cc1ccc(-c2nc(Nc3ccc(C(=O)O)cc3)c3ccccc3n2)cc1	·	·	·	·	–	–
SMILES	KCNH2 WT inh	ClpP mod	KCNH2 3.1 inh	BCR signal inh	LDHA block	12-LOX inh
N#Cc1cc(N2CCOCC2)nc2ccccc12	–	–	–	?	–	–
Cc1ccc(S(=O)(=O)N2CC(O)CC2C(=O)O)cc1 (stereo not given)	–	35µM	–	–	–	–
CCOC(=O)CN1C(=O)N[C@H](c2ccc(Br)cc2)C(C(C)=O)=C1C	–	–	–	–	–	–
Cc1ccc(CNc2nc3c([nH]2)c(=O)n(C)c(=O)n3C)cc1	–	20µM	–	–	–	–
Cc1cc(C)nc(N/N=C/c2ccccc2)n1	–	–	–	?	–	–
Oc1ccc(-c2csc(Nc3ncccn3)n2)c(O)c1	–	·	–	?	–	–
Cc1ccc(F)cc1NC(=S)NCc1ccccc1	·	·	·	·	–	?
CN1CCC(N(C)C(=O)c2ccc(Cl)c(S(=O)(=O)N3CCOCC3)c2)CC1	-194	–	-150	–	–	–
O=C1CCC(C(=O)Nc2cccc(S(=O)(=O)Nc3ccccc3F)c2)=NN1	–	·	–	–	–	32µM
FC(F)Oc1ccc(NC(=S)NCc2nc3ccccc3[nH]2)cc1	–	·	-85	–	–	–
S=C(NCCC(c1ccccc1)c1ccccc1)Nc1ccccc1	·	·	·	·	–	35.5µM
CSc1ccc(/C=C(/C#N)C(=O)Nc2ccccc2Br)cc1	·	·	·	·	–	–
CC(=O)C1=C(C)N(Cc2ccc(Br)cc2)C(=S)NC1c1cccc(Br)c1 (stereo not given)	·	·	·	·	·	31.6µM
CCOC(=O)c1c(NC(=O)c2ccoc2C)sc(C)c1C	–	8.9µM	–	?	–	–
CCc1ccccc1N(C)S(=O)(=O)c1ccc2[nH]cc(C(=O)NCCOC)c(=O)c2c1	·	28µM	·	–	–	–
CC1(C)CC2CC(C)(CN2C(=O)COC(=O)c2cc(Cl)cc(Cl)c2N)C1 (stereo not given)	–	32µM	–	?	–	–
CCNc1ccc(C)cc1C	·	·	·	·	–	?
CCCCNC(=O)c1cnc2sc(N3CCCCC3)nn2c1=O	·	–	·	·	–	–
O=C(NCCN1CCCC(O)C1)c1cc(COc2ccc(F)cc2Cl)on1 (stereo not given)	–	–	–	–	–	–
CCCCOC(=O)c1c(N)n(-c2ccc(OC)cc2OC)c2nc3ccccc3nc12	·	–	·	·	–	–
Cc1cccc(C(C)C)c1NC(=O)C(C)OC(=O)C1=CN2CCS(=O)(=O)N=C2C=C1 (stereo not given)	·	·	·	·	–	–
O=C(Cn1c(-c2cccs2)cc2cc(Cl)ccc21)N1CCN(c2ccccc2)CC1	·	25µM	·	·	–	–
COc1ccc(C2c3c(n(C)c4ccccc34)C(=O)N2CC(=O)Nc2ccc(C)c(Cl)c2)cc1 (stereo not given)	·	–	·	·	–	?
Cc1cc(OCC(=O)N2CCOCC2)cc2oc(=O)c3ccccc3c12	–	7.1µM	–	?	–	–
CC(C)C(C)NC(=O)CSc1ccc2ccccc2n1 (stereo not given)	·	·	·	·	-32	–
SMILES	KCNH2 WT inh	ClpP mod	KCNH2 3.1 inh	BCR signal inh	LDHA block	12-LOX inh
Cn1c(=O)c2cc(NC(=S)NC3CCCCC3)ccc2n1C/C=C/c1ccccc1	·	–	·	·	–	40µM
COc1ccc([C@H]2C[C@@H](O)[C@@H](O)[C@@H]2NC(=O)c2nc3ccccc3s2)cc1	·	·	·	·	·	–
COc1ccc(Oc2coc3cc(OCc4ccccc4)ccc3c2=O)cc1	·	·	·	·	–	–
Cc1c2c(=O)n(-c3ccc(F)cc3)[nH]c2cc(=O)n1Cc1ccccc1	·	·	·	·	–	11µM
Cc1cccc(NCCC(=O)c2ccc([N+](=O)[O-])cc2)c1C	–	–	-83	–	–	?
Cc1ccc(Cn2c(CCNC(=O)c3cccc(C)c3)nc3ccccc32)cc1	·	22µM	·	·	–	–
